Among all 83,000 compounds or so, fewer than 10 were called active. These entries were drawn from the full list. Potency and affinity values are given separately. Values without a mark were called inactive. How the calls were made is not given here.

The target in the assay is Heat shock cognate 71 kDa protein (Homo sapiens) (UniProt P11142). As to the kind of experiment: small molecules displacing fluorescent ligand from Hsc70 – biochemical, fluorescence polarization, primary screen (AID 568). The conditions noted are these: mP, at 20 µM, stronger effect = higher value. A general note: In fluorescence polarisation assays a small probe gives low polarisation when free and higher when bound to something large.
Sequence of Heat shock cognate 71 kDa protein (Homo sapiens) (P11142 whole entry, looked up): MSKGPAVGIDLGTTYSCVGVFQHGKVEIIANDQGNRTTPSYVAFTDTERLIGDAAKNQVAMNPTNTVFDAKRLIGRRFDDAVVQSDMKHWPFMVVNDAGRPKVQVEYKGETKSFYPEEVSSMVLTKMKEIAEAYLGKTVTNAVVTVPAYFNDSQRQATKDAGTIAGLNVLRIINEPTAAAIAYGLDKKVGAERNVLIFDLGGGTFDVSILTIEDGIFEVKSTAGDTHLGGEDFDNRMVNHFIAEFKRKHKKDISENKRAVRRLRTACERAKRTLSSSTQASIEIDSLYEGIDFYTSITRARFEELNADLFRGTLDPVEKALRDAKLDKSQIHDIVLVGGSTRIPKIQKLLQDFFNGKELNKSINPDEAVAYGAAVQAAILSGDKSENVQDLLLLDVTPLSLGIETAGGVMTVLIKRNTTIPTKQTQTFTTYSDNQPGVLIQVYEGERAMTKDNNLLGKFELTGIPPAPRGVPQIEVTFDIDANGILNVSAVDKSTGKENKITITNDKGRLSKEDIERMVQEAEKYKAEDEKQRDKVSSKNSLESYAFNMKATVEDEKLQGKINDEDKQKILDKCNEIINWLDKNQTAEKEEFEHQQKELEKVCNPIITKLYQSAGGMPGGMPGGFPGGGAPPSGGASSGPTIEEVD
Sequence of Heat shock cognate 71 kDa protein (Homo sapiens) (P11142 whole entry, looked up): as above
Regarding `O=C(Nc1cccc(Cl)c1N1CCCC1)c1cc2ccccc2o1`, the displacement was -2.4%. The figure for `CCOC(=O)C1=NN(c2ccccc2)C2(S1)SC(C(C)=O)=C(C)N2c1ccccc1` (stereo not drawn) is 3.4%. The figure for `Cc1noc(C)c1CSc1nnc2cc(C)c3ccccc3n12` is -6.7%; for `Cc1ccc(C(=O)NCc2occc2C(=O)O)o1` it is 2.4%; for `CCn1c2ccccc2c2nnc(SCC(=O)Nc3ncccn3)nc21` it is 5.9%.

For `COc1ccc(S(=O)(=O)NCC(=O)N(CC(=O)NCC2CCCO2)c2c(C)cccc2C)cc1` (stereo not drawn), the displacement was -3.5%. As to `O=C(Nc1ccncc1)c1cc(F)cc(F)c1`, the displacement is 3.6%.

As to `c1ccc2sc(N3CCN(Cc4nnnn4CC4CCCO4)CC3)nc2c1` (stereo not drawn), the displacement was 1.7%. The figure for `Cn1c(SCc2ccc(F)cc2)nnc1-c1cccs1` is -5%; for `CCOc1ccc(C(C#N)N2CCOCC2)cc1OC` (stereo not drawn) it is -4.5%; for `CCCCN(C(=O)c1cc(OC)c(OC)c(OC)c1)C1=CC2CCC(C1)N2C` (stereo not drawn) it is -2.2%.

As for `Cc1nn(-c2ccccn2)c2nc(-c3cccs3)cc(C(=O)N3CCOCC3)c12`, the displacement is 0.1%. The figure for `Cn1c(SCC(=O)NCc2ccc3c(c2)OCO3)nnc1-c1cccs1` is -4.3%; for `COc1ccc(-c2nc(C)c(C(C)=O)n2O)cc1` it is 3.1%.

Consider `COC(=O)c1ccc(OCC(=O)c2ccccc2OC)cc1`, for which the displacement was 2.4%. With `CCOC(=O)c1ccc2nc(NC(=O)c3cccs3)sc2c1`, the displacement is -11.3%. For `O=C(c1cccc(S(=O)(=O)N2CCCCC2)c1)N1CCN(S(=O)(=O)c2ccc(F)cc2)CC1`, the displacement is 7.4%. The figure for `N#Cc1ccccc1NC(=O)CSc1nnc(-c2ccccc2O)n1-c1ccccc1` is -3.5%.

Turning to `CCN(CC)S(=O)(=O)c1cccc(C(=O)Nc2cccnc2)c1`, the displacement was 4.9%. The figure for `CCOC(=O)c1cccc(N2C(=O)C3C(C(=O)NC4CC4)C4(C)C=CC3(O4)C2C(=O)NC(C)(C)C)c1` (stereo not drawn) is 0.8%; for `COc1ccc(NC(=O)CSc2nc3ccccc3c(=O)n2CCNC(C)=O)cc1` it is 1%; for `CC(C)c1ccc(-c2nnn(Cc3nc4ccccc4s3)n2)cc1` it is 7.9%.

Regarding `CC1=C(C(=O)N2CCOCC2)C(c2cccs2)NC(=O)N1` (stereo not drawn), the displacement is 1.5%. For `Cc1c(NC2=NC(C)(C)Cc3ccccc32)c(=O)n(-c2ccccc2)n1C`, the displacement is -0.6%. The result for `CCc1ccccc1NC(=O)N[C@@H](C)C(=O)O` reads 4.3%; that for `CCCCNC(=S)NNC(=O)c1ccco1`, 4%; that for `CC1=C(C(=O)OC(C)C)C(c2c[nH]c3ccccc23)n2ncnc2N1` (stereo not drawn), 4.3%. The figure for `CNS(=O)(=O)c1cccc2cccnc12` is 5.1%; for `Cc1ccc(C)c(-n2c(SCC(=O)NCC3CCCO3)nnc2-c2ccoc2C)c1` (stereo not drawn) it is -2.3%. With `O=C1C2C3C=CC(C3)C2C(=O)N1c1ccc2ccccc2n1` (stereo not drawn), the displacement was 6.3%. The result for `CCOC(=O)c1c(NC(=O)CSc2nnc(-c3cccnc3)o2)sc2c1CCC2` reads -5%; that for `Cn1c(CNC(=O)c2cccs2)nnc1SCC(=O)Nc1ccc(Cl)cc1`, 1.1%. The result for `COc1ccc(Br)cc1CNC(=O)CCc1nc(-c2ccccc2F)no1` reads 0%; that for `COC(=O)c1[nH]nc2c1C(=O)N(C1CCCCC1)C2=O`, 2.9%; that for `CCCC1CCC(C2=N/C(=C\c3ccc(OC)c(OC)c3)C(=O)O2)CC1` (stereo not drawn), -5%. In the case of `Cn1c(CCN2CCN(c3ccccc3)CC2)nc2cc(NC(=O)c3ccco3)ccc21`, the displacement is 0.4%. The result for `O=C(COC(=O)c1cccnc1)c1ccc(Cl)c(Cl)c1` reads -1.2%; that for `CCn1c(COc2ccccc2C)nnc1SCC(=O)CC(=O)Nc1ccccc1`, 2.2%. For `CN(Cc1ccccc1)C(=O)c1ccc2c(c1)OCCO2`, the displacement was 0.2%. The figure for `Cn1cc(S(=O)(=O)CC(=O)Nc2ccc3c(c2)OCCO3)c2ccccc21` is 7.1%; for `NC(=O)c1ccccc1N/C=C/C(=O)c1ccco1` it is 5.3%; for `CCN1CCN(CCCNC(=O)C2CCCN(c3nnc(-n4cccc4)s3)C2)CC1` (stereo not drawn) it is 7%. Turning to `Cc1ccc2oc(=O)c3cnn(CC(=O)NCCN4CCOCC4)c3c2c1`, the displacement was 2.8%. The figure for `Cc1c(C(=O)O)oc2ccc(S(=O)(=O)NCc3ccccc3)cc12` is -0.1%; for `COc1ccc(C(c2nnnn2Cc2cccs2)N2CCN(c3ccccc3F)CC2)cc1` (stereo not drawn) it is -2.2%.

Regarding `CC(=O)NCCn1c(SCC(=O)NCCC2=CCCCC2)nc2ccccc2c1=O`, the displacement was -4.3%.

`Cc1cc(C)cc(N(C(=O)c2ccc3c(c2)OCO3)C2C=CS(=O)(=O)C2)c1` (stereo not drawn): the displacement is -3.3%. In the case of `CCN(CC)S(=O)(=O)c1ccc(-c2nnc(SCc3nnc(-c4ccc(C)cc4)o3)n2CC)cc1`, the displacement is -2.9%. The figure for `CC(C)(C)C(=O)CNS(=O)(=O)c1ccc(S(=O)(=O)NC2CCCC2)cc1` is 2.7%. As to `Cc1ccc(OC(C)C)c(CN(CCO)CCO)c1`, the displacement was -3.1%. The result for `COc1ccc(S(=O)(=O)N2CCSC2c2ccc(N)cc2)cc1` (stereo not drawn) reads 2.5%; that for `CSc1nn(CCc2ccncc2)c(=S)s1`, -0.7%. The figure for `COc1cc(NC(=O)c2cc(C)on2)cc(OC)c1OC` is 8%; for `N#C/C(=C\Nc1ccc2c(c1)OCCO2)c1nc2ccccc2[nH]1` it is -23.3%; for `CC(C)c1[nH]nc2c1C(Cc1ccccc1)C(C#N)=C(N)O2` (stereo not drawn) it is 5.2%.

On to `COc1ccccc1N1CCN(C(=O)c2c(-c3ccccc3Cl)noc2C)CC1`, for which the displacement was -6.4%. The figure for `CC(=O)Nc1ccc(S(=O)(=O)Nc2cccc(N(C)S(C)(=O)=O)c2)cc1` is -0.7%; for `CCOc1ccc(S(=O)(=O)Nc2ccccc2SC)cc1` it is -1.7%.

Turning to `NC(=O)c1ccsc1NC(=O)COc1ccccc1`, the displacement is 9.1%. The figure for `COC(=O)c1c(NS(C)(=O)=O)sc2c1CCCC2` is 3.6%; for `COc1ccc(NC(=O)CCn2nc(C)cc2C)cc1` it is -4.3%; for `O=C(CSc1nnc(Cn2c(=O)sc3ccccc32)n1CCc1ccccc1)N1CCCC1` it is 1.9%. The figure for `COc1ccc(S(=O)(=O)NCC2CCC(C(=O)N3CCC4(CC3)OCCO4)CC2)cc1` (stereo not drawn) is -1.2%.

`CC1CCN(c2nc(-c3ccccc3)c(C#N)c(=O)[nH]2)CC1`: the displacement is -1.1%. The figure for `C=CCn1c(O)c(C(CC)=Nc2ccccc2NC(=O)CC)c(=O)[nH]c1=O` is 0%; for `NC(=O)CSc1nnc(CCc2nc3ccccc3[nH]2)n1-c1ccccc1` it is -0.4%.

In the case of `COC(=O)c1ccc(Nc2nc(C)cc(=O)[nH]2)cc1`, the displacement is -5.8%. Turning to `Cc1occc1C(=O)Nc1cc(C(C)(C)C)on1`, the displacement was -3.1%. The figure for `CCn1c(=O)n(CC)c2cc(S(=O)(=O)Nc3ccccc3C)c(C)cc21` is 0.5%. As for `CCOC(=O)N1CCN(C(=O)c2ccc(N3C(=O)c4ccccc4C3=O)cc2)CC1`, the displacement is -0.7%. The figure for `O=C1OCC(Cn2c3ccccc3c3ccccc32)O1` (stereo not drawn) is 4.8%; for `O=C(CN1C(=O)c2cccc3cccc1c23)N1CCN(Cc2ccc3c(c2)OCO3)CC1` it is -5.5%.

Consider `CC(C)C(=O)Nc1cc(=O)[nH]c2ncnn12`, for which the displacement is -7.6%. The result for `CCN1C(=O)Cc2cc(S(=O)(=O)N3CCOCC3)ccc21` reads 7%; that for `N#Cc1cn(CC(=O)N2CCCC2)c2ccccc12`, -2.4%. The result for `Clc1ccc(OCCn2cnc3ccccc32)c(Cl)c1` reads -4%; that for `CCC(CC)C(=O)NCc1ccccc1Cl`, 0.3%. The result for `Cc1ccc(S(=O)(=O)/N=C2/C=C(C3C(=O)CC(C)(C)CC3=O)C(=O)c3ccccc32)cc1` reads 4%; that for `Cc1ccc(C(=O)COc2nc(C)cc(C)c2C#N)cc1`, 3.2%. As for `Cc1cc(=O)n2nc(N3CCCC(C(=O)NCCCN4CCc5ccccc5C4)C3)sc2n1` (stereo not drawn), the displacement is 3%. The result for `CC(C)OC(=O)C1CC=CCC1C(=O)Nc1ccc(Cl)cc1` (stereo not drawn) reads 0.4%; that for `CCc1nnc(NC(=O)CSc2nnnn2C)s1`, -1.1%. The figure for `CC(C)CCNC(=O)c1ccc2c(c1)ncn2C1CCCCC1` is 0.7%. The result for `Oc1ccccc1CNCCCNCc1ccccc1O` reads -1.3%. In the case of `COc1ccccc1N1C(=O)CC(Sc2nc(C)cc(C)n2)C1=O` (stereo not drawn), the displacement was 0.9%.

On to `COC(=O)c1ccc(NC(=O)CCN2CCN(CCC(=O)Nc3ccc(C(=O)OC)cc3)CC2)cc1`, for which the displacement is 2.6%. The result for `Cc1cc(C)c2c(N)c(S(=O)(=O)Cc3ccccc3)sc2n1` reads 3.8%; that for `O=C(O)CCN1C(=O)C2CCCCC2C1=O` (stereo not drawn), -0.4%; that for `Cc1ccc(OCC2Cn3c(nc4c3c(=O)n(C)c(=O)n4C)O2)cc1` (stereo not drawn), 1.1%. For `COc1ccc(OC)c(-n2nnnc2SCC(=O)O)c1`, the displacement is 4.6%. The figure for `CCC(=O)N(Cc1cc2ccccc2[nH]c1=O)C(C)C` is 7%.

Consider `Cc1ccc2c(c1)NCC(C(=O)NCc1ccccc1)O2` (stereo not drawn), for which the displacement is 1.6%.

Consider `CCc1cccc(NS(=O)(=O)c2ccc3c(c2)oc(=O)n3C)c1`, for which the displacement is 1.5%. The result for `CC1(c2ccc(OC(F)F)cc2)NC(=O)N(CC(=O)Nc2ccc3c(c2)OCO3)C1=O` (stereo not drawn) reads -2.6%; that for `Cc1cccc(C)c1NC(=O)NC1(C(=O)NCCCN2CCOCC2)CCCCC1`, -2.5%. The figure for `Cc1noc(C)c1COC(=O)CCCc1nc2ccccc2s1` is 0.6%. The result for `COc1ccc(C(=O)Nc2ccc3oc(-c4cccc(F)c4)nc3c2)cc1OC` reads 2.4%. Turning to `Cc1ccc(/C=N/NC(=O)CC2N=C(Cc3ccccc3)NNC2=O)cc1` (stereo not drawn), the displacement is -1.6%.

(Values after PubChem BioAssay AID568 (Sanford-Burnham Center for Chemical Genomics, 2006).)
